Hits are enriched below; roughly 19% of the tested compounds scored in any of these assays.
HT1080 IDH1KD tx = kills HT-1080 cells with IDH1 knockdown. 360,000 compounds, 2% hits. AID 686971. HT-1080 IDH1 knockdown viability, ATP luminescence, 48 h. Potency, µM (titrated, usually from 46.1 µM), for the others: at the highest dose activity, negative = toxicity, hits mostly cytotoxic;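 note: potency is the fitted concentration of half-maximal effect; 0% = DMSO wells and -100% = cell-free medium wells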
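HT-1080-IDH1KD cells (IDH1 knocked down), 750/well in RPMI with 5% FBS, treated with compound 48 h at 37 degrees C. Viability by CellTiter-Glo luminescence, normalised to DMSO and no-cell wells; concentration-response curves classed.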
DT40 TDP1 CPT = growth inhibition of DT40 Tdp1-/-;hTDP1 cells with camptothecin (screen for TDP1 inhibitors); AID 686979; 420,000 compounds, 12% hits; Potency, µM (series often up to 46.2 µM), for the others: at the top dose activity change, negative = growth inhibition, actives largely listed as inhibitors; chicken DT40 Tdp1-/-;hTDP1 cells + 20 nM CPT, ATP luminescence, 48 h; note: potency is the fitted concentration of half-maximal effect; nearly all actives have a fitted effect of over 55% in size
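Chicken DT40 Tdp1-/- cells complemented with human TDP1, 400 cells/well, exposed to compounds plus 20 nM camptothecin for at least 48 h at 37 C; viability read as ATP content by CellTiter-Glo luminescence.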
TDP1 cell noCPT = qHTS for Inhibitors of human tyrosyl-DNA phosphodiesterase 1 (TDP1): qHTS in cells in absence of CPT. DT40 Tdp1-/- hTDP1 cells, no CPT, ATP luminescence, 48 h. Potency, µM (highest dose often 46.2 µM), for inactives: at the top dose activity change, negative = growth inhibition, most hits filed as inhibitors. 420,000 compounds, 15% hits; note: potency is the fitted concentration of half-maximal effect; nearly all actives have a fitted effect of over 55% in size
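A cellular qHTS used chicken DT40 cells lacking endogenous Tdp1 but carrying stably transfected human TDP1. Compounds were applied without camptothecin, and cell growth kinetics were judged by ATP-dependent luminescence after ≥48 hr.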
HT1080-NT tox = kills 2HG-producing HT-1080-NT fibrosarcoma cells. HT-1080-NT fibrosarcoma viability, CellTiter-Glo ATP luminescence, 48 h. Potency, µM (series often up to 46.1 µM), for inactives: at the highest dose activity, negative = less viability, actives largely listed as cytotoxic. 360,000 compounds, 1.6% hits;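 note: NT is the 2HG producing partner of a matched IDH1 knockdown line; potency is the fitted concentration of half-maximal effect; 0% = DMSO-treated cells and -100% = media-only wells without cells; nearly all actives have a fitted effect of over 55% in size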
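A 48-hour cytotoxicity screen used HT-1080-NT cells plated 2 hours before compound delivery. ATP-based CellTiter-Glo luminescence measured viability, normalized to DMSO and no-cell controls.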
IL1B secr inh = blocks inflammasome-driven IL-1 beta release | THP-1 LPS/ATP IL-1B secretion, AlphaLISA, 16 h; active compounds read low | 360,000 compounds, 4.7% hits | activity change, % at 57.5 µM | AID 743279; in the data active = activity change below about -50%; inconclusive = mostly about -30% to -49%
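Secreted IL-1B measured by AlphaLISA bead assay after 16 h compound exposure of THP-1 cells; compounds (final up to 57.5 uM) added 1 h before LPS (250 ng/mL) and ATP (1.25 mM) stimulation; lower signal means less secretion.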
Numbers without * were called inactive. Unless noted, calls come from the whole dose curve; as a rule, active = well fitted curve in the direction sought with a large enough effect; inconclusive = small, poorly fitted or top-dose-only effect, or another doubt; inactive = no such curve, though single readings can be large; an effect the other way counts as inactive or inconclusive. Unless noted, % is set by controls: 0 for no effect and ±100 for the full control effect.

Cc1cccc(NC(=S)NCCc2ccc3c(c2)OCCO3)c1C was read as HT1080 IDH1KD tx -12.6%, DT40 TDP1 CPT inconclusive, TDP1 cell noCPT inconclusive, HT1080-NT tox -26.7% and IL1B secr inh -24.4.
O=C(c1cc2ccccc2oc1=O)N1CCCN(C(=O)c2cc3ccccc3oc2=O)CC1 was read as HT1080 IDH1KD tx 15.6%, DT40 TDP1 CPT 0.4%, TDP1 cell noCPT 8.1%, HT1080-NT tox 6.2% and IL1B secr inh 9.7.
Screening CCC1NC(=S)NC(C)=C1C(=O)c1ccccc1 (stereo not drawn) returned HT1080 IDH1KD tx 2.5%, DT40 TDP1 CPT 0.2%, TDP1 cell noCPT 2.2%, HT1080-NT tox -1.5% and IL1B secr inh -13.6.
CCOC(=O)c1c(C)oc2c1cc(NS(=O)(=O)c1ccc(C)cc1)c1ccccc12 was read as DT40 TDP1 CPT inconclusive and TDP1 cell noCPT 20.6µM*.
CC(/C=C/C=C/c1ccccc1)=N/NC(=O)CNc1ccccc1C was read as HT1080 IDH1KD tx 2.8%, DT40 TDP1 CPT 10.3µM*, TDP1 cell noCPT inconclusive, HT1080-NT tox -1.8% and IL1B secr inh 6.1.
`Cc1cc(=O)c2ccccc2n1Cc1ccccc1` gave HT1080 IDH1KD tx inconclusive, DT40 TDP1 CPT inconclusive, TDP1 cell noCPT 16.4µM*, HT1080-NT tox -19.8% and IL1B secr inh -50.4*.
Screening O=S(=O)(NCCSc1nc2ccccc2o1)c1ccccc1 returned HT1080 IDH1KD tx 3.5%, DT40 TDP1 CPT 16.4µM*, TDP1 cell noCPT 16.4µM*, HT1080-NT tox 1.6% and IL1B secr inh 0.0.
`CCCn1c2ccccc2c2cnn(CC(=O)NC3CCC(C)CC3)c(=O)c21` (stereo not drawn) gave HT1080 IDH1KD tx 2.6%, DT40 TDP1 CPT -2.9%, TDP1 cell noCPT 4.4%, HT1080-NT tox 10.3% and IL1B secr inh 10.2.
For COc1ccccc1CNC(=O)CCC(=O)N1CC2CCCN2c2ccccc21 (stereo not drawn) the results were DT40 TDP1 CPT -17.6% and TDP1 cell noCPT -13.6%.
`Cc1cccc(C)c1NC(=O)CSc1nnc(-c2ccco2)c(-c2ccco2)n1` gave HT1080 IDH1KD tx -10.7%, DT40 TDP1 CPT -10.8%, TDP1 cell noCPT -23.2%, HT1080-NT tox 10.3% and IL1B secr inh -76.6*.
For c1ccc(-c2cccc(N3CCCC4(CCNCC4)C3)c2)cc1 the results were DT40 TDP1 CPT 11.6µM* and TDP1 cell noCPT 20.6µM*.
`CSc1ccc(CN2CCC2(C)C(=O)Nc2cnc3ccccc3c2)cc1` (stereo not drawn) gave HT1080 IDH1KD tx 14.1%, DT40 TDP1 CPT inconclusive, TDP1 cell noCPT inconclusive, HT1080-NT tox 0.8% and IL1B secr inh -20.3.
Screening Cc1ccc(C)c2c1sc(=NC(=O)CN1C(=O)CCC1=O)n2C returned HT1080 IDH1KD tx 11.5%, DT40 TDP1 CPT inconclusive, TDP1 cell noCPT 20.6µM*, HT1080-NT tox -5.8% and IL1B secr inh 1.5.
`Cc1ccc(Cn2nnc(C(=O)Nc3cccc(C)c3C)c2N)cc1` gave HT1080 IDH1KD tx -18.5%, DT40 TDP1 CPT inconclusive, TDP1 cell noCPT 20.6µM*, HT1080-NT tox -10.3% and IL1B secr inh -6.4.
For O=C(O)c1ccc2c(c1)CC(c1ccccc1)OC2=O (stereo not drawn) the results were HT1080 IDH1KD tx 9.1%, DT40 TDP1 CPT 7.0%, TDP1 cell noCPT -8.5%, HT1080-NT tox 10.6% and IL1B secr inh 29.5.
`COc1cc(O)c(C(CCN2CCCC(C)C2)c2ccc3c(c2)OCO3)c(OC)c1` (stereo not drawn) gave HT1080 IDH1KD tx -26.8%, DT40 TDP1 CPT 16.4µM*, TDP1 cell noCPT 16.4µM*, HT1080-NT tox -13.5% and IL1B secr inh 0.0.
Screening COc1ccc(S(=O)(=O)c2cnc3ccc(Cl)cc3c2N2CCCCC2C)cc1 (stereo not drawn) returned DT40 TDP1 CPT 16.4µM* and TDP1 cell noCPT 23.1µM*.
Screening CC(=O)c1ccc(NC(=O)C2CCN(c3nnc(C)c4c(C)n(-c5ccccc5)nc34)CC2)cc1 returned DT40 TDP1 CPT 14.6µM* and TDP1 cell noCPT 20.6µM*.
Screening C/C(=N\OCC(=O)OCC(=O)N(Cc1ccccc1)C(C)(C)C)c1ccc2c(c1)OCO2 returned HT1080 IDH1KD tx -0.6%, DT40 TDP1 CPT -1.2%, TDP1 cell noCPT -9.6%, HT1080-NT tox -7.1% and IL1B secr inh 13.1.
Screening COc1ccccc1N1CCN(C(c2ccc(N(C)C)cc2)c2nnnn2CCc2ccccc2)CC1 (stereo not drawn) returned HT1080 IDH1KD tx 17.9%, DT40 TDP1 CPT -17.0%, TDP1 cell noCPT inconclusive, HT1080-NT tox 4.7% and IL1B secr inh 4.0.
`COc1ccc(Nc2nc(N)nc(CSC(=S)N3CCCCC3C)n2)cc1` (stereo not drawn) gave HT1080 IDH1KD tx inconclusive, DT40 TDP1 CPT inconclusive, TDP1 cell noCPT 18.4µM*, HT1080-NT tox inconclusive and IL1B secr inh -62.0*.
`CC(=O)Nc1ccc(NC(=O)c2cccc(C(=O)OC(C)C)n2)cc1` gave HT1080 IDH1KD tx 23.1%, DT40 TDP1 CPT -7.3%, TDP1 cell noCPT inconclusive, HT1080-NT tox 27.4% and IL1B secr inh -23.7.
`COc1cc2c(NC3CCN(C)CC3)nc(N3CCCN(C)CC3)nc2cc1OCCCCCN` gave DT40 TDP1 CPT inconclusive and TDP1 cell noCPT -16.5%.
`CSc1ncnc2c1ncn2CCCN1CCN(c2ncccn2)CC1` gave HT1080 IDH1KD tx -0.2%, DT40 TDP1 CPT -5.9%, TDP1 cell noCPT inconclusive, HT1080-NT tox 1.9% and IL1B secr inh 34.0.
For COC(=O)c1cc2occc2n1Cc1ccc(F)cc1Cl the results were DT40 TDP1 CPT -23.9% and TDP1 cell noCPT -25.0%.
Cc1[nH]n(-c2ccccc2)c(=S)c1C=Nc1ccc([N+](=O)[O-])cc1 was read as HT1080 IDH1KD tx inconclusive, DT40 TDP1 CPT 13µM*, TDP1 cell noCPT 23.1µM*, HT1080-NT tox inconclusive and IL1B secr inh -5.7.
`CCCCn1c(-c2cccnc2)nc2cc3[nH]c(=O)c(C(C)C)nc3cc21` gave HT1080 IDH1KD tx -10.5%, DT40 TDP1 CPT 18.4µM*, TDP1 cell noCPT 14.6µM*, HT1080-NT tox -8.8% and IL1B secr inh 4.0.
`Fc1ccc(-c2csc3ncnc(N4CCc5ccccc5C4)c23)cc1` gave HT1080 IDH1KD tx -13.1%, DT40 TDP1 CPT 16.4µM*, TDP1 cell noCPT inconclusive, HT1080-NT tox -4.9% and IL1B secr inh -1.3.
